From PubChem
RORgamma inh – blocks mouse ROR gamma transcriptional activity. P51450. AID 2551. Drosophila S2 Gal4-RORgamma UAS-luciferase reporter, 20 h. Potency, µM (titrated, usually from 53.6 µM), without a hit: at the highest dose activity change, negative = inhibition, hits mostly inhibitors. 310,000 tested, 5.4% active; note: potency is the fitted concentration of half-maximal effect; % is set by controls: 0 for no effect and ±100 for the full control effect; nearly all actives have a fitted effect of over 60% in size
Target sequence (P51450 whole entry, looked up, the tested form may be a part): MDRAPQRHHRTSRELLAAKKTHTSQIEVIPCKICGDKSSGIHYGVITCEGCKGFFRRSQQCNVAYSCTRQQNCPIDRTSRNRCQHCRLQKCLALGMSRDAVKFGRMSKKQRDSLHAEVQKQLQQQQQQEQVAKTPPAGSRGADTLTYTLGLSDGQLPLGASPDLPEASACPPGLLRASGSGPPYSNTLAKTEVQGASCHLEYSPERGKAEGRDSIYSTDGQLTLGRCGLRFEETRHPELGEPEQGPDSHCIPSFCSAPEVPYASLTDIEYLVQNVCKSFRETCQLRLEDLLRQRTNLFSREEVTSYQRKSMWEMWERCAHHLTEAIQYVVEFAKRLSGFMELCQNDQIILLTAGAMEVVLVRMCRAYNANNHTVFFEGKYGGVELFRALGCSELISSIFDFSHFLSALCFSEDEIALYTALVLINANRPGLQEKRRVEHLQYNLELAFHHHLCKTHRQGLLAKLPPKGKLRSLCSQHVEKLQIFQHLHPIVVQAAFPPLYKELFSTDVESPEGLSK
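Compounds are pin-transferred onto Drosophila Schneider cells expressing a copper-inducible Gal4–ROR gamma transactivation domain fusion. After 1 hr, copper sulfate is added to 700 uM final; luciferase is read 20 hr later.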
MCF10A rerep – DNA re-replication induction in MCF 10a cells. Potency, µM (top dose mostly 46.1 µM), for the others: top-dose activity, positive = re-replication, most hits filed as activators. MCF 10A DNA re-replication, Hoechst nuclear intensity, 48 h. 350,000 tested, 2.9% active; note: potency is the fitted concentration of half-maximal effect; % of control where 0% means no effect; nearly all actives have a fitted effect of over 50% in size
VP16 counter – counter-screen for ROR gamma inhibitors: Gal4-VP16 reporter. 310,000 tested, 3.5% active. Drosophila S2 Gal4-VP16 UAS-luciferase, luminescence, 20 h. Potency, µM (top dose mostly 53.6 µM), for inactives: top-dose activity, negative = inhibition, usual class: inhibitors;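 note: Gal4-VP16 expression switched on by copper sulfate through the metallothionein promoter; potency is the fitted concentration of half-maximal effect; % is set by controls: 0 for no effect and ±100 for the full control effect; nearly all actives have a fitted effect of over 50% in size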
SW480 rereplic – induces DNA re-replication in SW480 colon adenocarcinoma cells; SW480 DNA re-replication, Hoechst DNA content imaging, 48 h; 340,000 tested, 1.8% active; Potency, µM (top dose mostly 46.1 µM), for inactives: at the highest dose re-replication activation, usual class: activators; note: potency is the fitted concentration of half-maximal effect; % of control where 0% means no effect; nearly all actives have a fitted effect of over 55% in size
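Hoechst fluorescence of nuclei (405 nm excitation, 500-530 nm emission) measured by plate-scanning imager after 48 hr compound exposure at 37 C; re-replication scored as increased number of nuclei with elevated intensity.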
IL1B secr inh – blocks inflammasome-driven IL-1 beta release | activity change, % at 57.5 µM | 360,000 tested, 4.7% active | THP-1 LPS/ATP IL-1B secretion, AlphaLISA, 16 h; active compounds read low | AID 743279; in the data active = activity change below about -50%; inconclusive = mostly about -30% to -49%; note: % is set by controls: 0 for no effect and ±100 for the full control effect
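Secreted IL-1B measured by AlphaLISA bead assay after 16 h compound exposure of THP-1 cells; compounds (final up to 57.5 uM) added 1 h before LPS (250 ng/mL) and ATP (1.25 mM) stimulation; lower signal means less secretion.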
The depositor's hits bear a star; ? = inconclusive; · = not tested or not shown; [ ] = remark or other dose. Hits are enriched below; roughly 11% of the tested compounds scored in any of these assays. Unless noted, calls come from the whole dose curve; as a rule, active = well fitted curve in the direction sought with a large enough effect; inconclusive = small, poorly fitted or top-dose-only effect, or another doubt; inactive = no such curve, though single readings can be large; an effect the other way counts as inactive or inconclusive.

SMILES | RORgamma inh | MCF10A rerep | VP16 counter | SW480 rereplic | IL1B secr inh
C#CCOCCOCCOCCNc1nc(N2CCN(C(=O)CCCCCCCCCCNC(=O)[C@H]([C@@H](C)CC)n3cc(CCCCN=C(N)N)nn3)CC2)nc(N2CCN(C(=O)CCCCCCCCCCNC(=O)[C@@H]([C@H](C)O)n3cc(C)nn3)CC2)n1 | · | -5% | · | 3% | ?
Cc1ccccc1NC(=O)c1ccc(-n2cncn2)nc1 | 18µM* | 3% | -6%[0.365 µM] | 1% | -5
O=S(=O)(c1ccccc1)N1CCC2(CCN(c3ncccn3)CC2)CC1 | 7% | · | 3% | · | ·
C#CCN(C[C@@H]1[C@@H](OC(=O)NCc2ccco2)[C@@H](OC(=O)NCc2ccco2)CN(C(=O)OC(C)C)N1C(=O)OC(C)C)S(=O)(=O)c1ccc(C)cc1 | · | · | · | · | -98*
C[C@]1(O)CC(=O)C=C[C@H]1Nc1ccccc1 | · | ? | · | ? | -104*
CCCCCCC(=O)N(O)C1CC(=O)N(c2ccc(F)cc2)C1=O (stereo unspecified) | ? | ? | ? | 26% | -88*
O=C(NC(=S)NCCC1=CCCCC1)c1ccco1 | 4.5µM* | -6% | ? | 1% | -11
COc1ccc(C(=O)CC(SCC(NC(C)=O)C(=O)O)c2ccc(Cl)cc2)cc1OC (stereo unspecified) | ? | 21% | 19% | ? | -88*
Cc1cc(C)c2nc(C(F)(F)F)nc(N3CCN(C(=O)c4ccco4)CC3)c2c1 | 1µM* | ? | 0.89µM* | -5% | ?
O=C(CSc1n[nH]c(=O)[nH]c1=O)N/N=C/c1ccccc1O | -27% | -1% | 12% | 2% | 11
COc1ccc(-c2nc(N3CCC(C)CC3)[nH]c(=O)c2C#N)cc1 | 7% | 3.7µM* | -4% | ? | 12
Cc1ccc(Cn2cc(CN3CC(N4CCN(Cc5ccccc5F)CC4)CS3(=O)=O)nn2)cc1 (stereo unspecified) | · | · | · | · | -2
S=C1NC[C@H](Cc2cccc3ccccc23)N1CC1CCCCC1 | 0.71µM* | ? | 5µM* | -9% | 18
COc1ccc(-c2oc3ccc(-c4cc(OC)c(OC)c(OC)c4)cc3c2C#Cc2ccccn2)cc1 | · | ? | · | -8% | -2
c1ccc(N2CCN(CCCOc3ccc4c(c3)OCO4)CC2)cc1 | 6% | · | -8% | · | ·
CC(C)=CCC[C@](C)(O)C1CC=C(C)CC1 (stereo partly specified) | 5% | 7% | 1% | 0% | ·
O=C(O)c1ccc(NC2=C(N3CCOCC3)C(=O)c3ccccc3C2=O)cc1 | 14% | 4% | 1% | · | 0
S=c1[nH]nc(C2CCCCC2)n1/N=C/c1cccs1 | 14µM* | 9% | ? | -13% | 49
CCOC(=O)C1=C(C)NC(=S)NC1c1cc(C)sc1C (stereo unspecified) | 0% | 9% | -3% | -26% | -11
CCCNC(=S)N1CCN(c2nc(C)nc3sc4c(c23)CCCC4)CC1 | ? | ? | -12% | -7% | -74*
Cc1cc(/C=C(/C#N)C(=O)O)c(C)n1CCC(C)C | -7% | ? | -18% | -94% | 10
O=C(N=Nc1c(O)n(Cc2ccccc2)c2ccccc12)c1ccncc1 | -21% | -1% | -8% | 9% | 76
Cc1ccccc1-c1cn(-c2ccccc2)c(=S)[nH]1 | 3.2µM* | 5% | 10µM* | -1% | -3
COCc1cccc(C2=CC(=O)C[C@H](c3ccc(F)cc3)C2)c1 | · | 7% | · | -4% | 0
CCOP(=O)(Nc1cccc2oc(=O)c3ccccc3c12)OCC | · | -3% | · | 0% | 14
CC(C)c1ccc(NC(=O)c2cccc(Br)c2)cc1 | -3% | 7% | -6% | 2% | -52*
Cc1ccc(NC(=O)c2nc(S(=O)(=O)Cc3ccccc3C)ncc2Cl)cc1C | ? | ? | 5µM* | ? | -100*
